An excerpt weighted towards active compounds, which were near 21% of everything screened.
ELG1 DNA repair – ELG1-dependent DNA repair inhibition | HEK293T ELG1-luciferase reporter, luminescence, 16 h; DNA damage induced by 5-fluorouridine | Potency, µM (titrated, usually from 46.1 µM), for the others: at the highest dose activity change, negative = inhibition, most hits filed as inhibitors | 2.3% of 330,000 active; also: potency is read from the fitted curve at half-maximal effect; nearly all actives have a fitted effect of over 55% in size
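HEK293T cells expressing luciferase-tagged ELG1 (2,000/well) received 5-Fluorouridine plus compound or DMSO for 16 hr at 37 °C. Luciferase was read by ONE-Glo luminescence after 30 min at room temperature.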
VP16 counter – inhibits Gal4-VP16 luciferase reporter, ROR gamma counter-screen; Drosophila S2 Gal4-VP16 UAS-luciferase, luminescence, 20 h; Potency, µM (series often up to 53.6 µM), inactives show top-dose activity, negative = inhibition, hits mostly inhibitors; 3.5% of 310,000 active;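 also: Gal4-VP16 expression switched on by copper sulfate through the metallothionein promoter; potency is read from the fitted curve at half-maximal effect; nearly all actives have a fitted effect of over 50% in size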
TDP1 cell noCPT – qHTS for Inhibitors of human tyrosyl-DNA phosphodiesterase 1 (TDP1): qHTS in cells in absence of CPT. DT40 Tdp1-/- hTDP1 cells, no CPT, ATP luminescence, 48 h. Potency, µM (titrated, usually from 46.2 µM), for the others: top-dose activity change, negative = growth inhibition, actives largely listed as inhibitors. 15% of 420,000 active; also: potency is read from the fitted curve at half-maximal effect; nearly all actives have a fitted effect of over 55% in size
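Readout: luminescence from CellTiter-Glo after 30 min in the dark at RT. Cells: DT40 Tdp1-/- with stable hTDP1, 400/well. Exposure: compounds alone, ≥48 hr, 37 °C.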
TDP1 cell CPT – DT40-hTDP1 cell growth loss with CPT. chicken DT40 Tdp1-/-;hTDP1 cells + 20 nM CPT, ATP luminescence, 48 h. Potency, µM (top dose mostly 46.2 µM), inactives show at the highest dose activity change, negative = growth inhibition, usual class: inhibitors. 12% of 420,000 active; also: potency is read from the fitted curve at half-maximal effect; nearly all actives have a fitted effect of over 55% in size
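Chicken DT40 Tdp1-/- cells complemented with human TDP1, 400 cells/well, exposed to compounds plus 20 nM camptothecin for at least 48 h at 37 C; viability read as ATP content by CellTiter-Glo luminescence.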
IL-1B inflam inh – inhibitors of inflammasome signaling (IL-1 beta secretion); THP-1 LPS/ATP IL-1B secretion, AlphaLISA, 16 h; hits give low values; activity change, % at 57.5 µM; 4.7% of 360,000 active; AID 743279; in the data active = activity change below about -50%; inconclusive = mostly about -30% to -49%
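THP-1 cells pretreated 1 hr with compounds (up to 57.5 uM final), then stimulated with LPS (250 ng/mL final) plus ATP (1.25 mM final); secreted IL-1B measured by AlphaLISA after 16 hr, decreased signal indicating inhibition.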
RORgamma inh – blocks mouse ROR gamma transcriptional activity; P51450; Drosophila S2 Gal4-RORgamma UAS-luciferase reporter, 20 h; Potency, µM (titrated, usually from 53.6 µM), inactives show top-dose activity change, negative = inhibition, usual class: inhibitors; AID 2551; 5.4% of 310,000 active; also: potency is read from the fitted curve at half-maximal effect; nearly all actives have a fitted effect of over 60% in size
Target sequence (P51450 whole entry, looked up, the tested form may be a part): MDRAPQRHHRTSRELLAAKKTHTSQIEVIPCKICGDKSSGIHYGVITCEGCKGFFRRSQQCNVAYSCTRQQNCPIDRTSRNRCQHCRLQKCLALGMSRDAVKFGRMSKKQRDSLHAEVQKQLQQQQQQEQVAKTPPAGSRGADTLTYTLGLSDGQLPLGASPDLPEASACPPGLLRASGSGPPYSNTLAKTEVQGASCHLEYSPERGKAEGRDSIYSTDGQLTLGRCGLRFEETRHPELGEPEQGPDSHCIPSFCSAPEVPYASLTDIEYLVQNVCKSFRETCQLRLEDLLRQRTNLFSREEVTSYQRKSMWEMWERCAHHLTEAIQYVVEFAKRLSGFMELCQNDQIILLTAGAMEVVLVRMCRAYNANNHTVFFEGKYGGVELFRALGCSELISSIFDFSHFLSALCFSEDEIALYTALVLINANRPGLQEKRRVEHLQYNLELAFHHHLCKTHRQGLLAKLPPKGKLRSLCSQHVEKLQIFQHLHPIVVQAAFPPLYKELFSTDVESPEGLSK
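In this cell-based reporter format, copper sulfate (700 uM final) drives Gal4–ROR gamma fusion expression from a metallothionein promoter in Drosophila Schneider cells; compounds preincubated 1 hr, reporter read after 20 hr at ambient temperature.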
* hit, by the source's call; ? = inconclusive; / = not tested or not shown; ! = repeats disagree; [ ] = another dose, or the depositor's remark. Unless noted, calls follow the shape of the dose curve; as a rule, active = well fitted curve in the direction sought with a large enough effect; inconclusive = small, poorly fitted or top-dose-only effect, or another doubt; inactive = no such curve, though single readings can be large; an effect the other way counts as inactive or inconclusive. % is scaled to controls: 0 for no effect and ±100 for the full control effect.

SMILES	ELG1 DNA repair	VP16 counter	TDP1 cell noCPT	TDP1 cell CPT	IL-1B inflam inh	RORgamma inh
O=C(N/N=C/c1cc(Cl)cc([N+](=O)[O-])c1O)c1cc(-c2ccccn2)nc2ccccc12	?	10µM*	14.6µM*	6.51µM*	130.6	5.62µM*
O=C(c1cc(COc2c(F)cccc2F)on1)N1CC[C@@H]2CCCC[C@H]2C1	/	/	?	-29.7%	-8.4	/
N#Cc1ccccc1OCC(=O)C1CC1	13.3%	25.7%	-3.3%	-0.3%	-6.3	-1.7%
O=S1(=O)N[C@H](Cc2ccccc2)COc2cc(N3CCC[C@@H]3CO)ccc21	/	/	?	?	49.5	/
CN(C)CCNC(=S)Nc1ccccc1Cl	12.2%	-7.9%	1.6%	6.5%	7.4	-26.7%
COC(=O)c1cc(C(=O)c2cc(F)ccc2O)cn2c(=O)c3c(C)c(C)sc3nc12	?	-7.8%	-23.7%	4.11µM*	-5.5	7.6%
COc1cccc(Cn2c(=O)c(C)nc3cnc(OC)nc32)c1	/	-2.3%	-12.2%	-1.1%	/	-43.0%
CC1(C)CC(=O)C(C=Nc2cccnc2/N=C/C2=C(O)CC(C)(C)CC2=O)=C(O)C1	2.1%	-12.9%	?	4.61µM*	-9.6	10µM*
CC(C)(C)C1CCc2c(C(=O)NNC(=O)/C=C/C(=O)O)csc2C1 (stereo not drawn)	2.1%	14.1µM*	-2.7%	20.7%	-20.0	?
C[C@H](O)[C@@H]1C(=O)N2CCc3c([nH]c4ccccc34)[C@@H]2C[C@@H]1N(C)C(=O)NC1CCCCC1	/	/	?	-17.4%	-15.5	/
CCCCNc1c(-c2ccc(SC(C)CC)cc2)nc2cnccn12 (stereo not drawn)	?	/	8.2µM*	9.2µM*	-71.9*	/
COc1ccc2c(c1OC)C(=O)N(c1cccc(NC(C)=O)c1)C2	?	7.3%	-0.2%	23.6%	?	-34.3%
Cc1ccc(NS(=O)(=O)c2ccc3c(c2)n(C)c(=O)n3C)c(C)c1	28.2%	4.2%	?	?	-54.4*	12.0%
O=C(c1ccccc1)c1c[nH]cc1-c1ccccc1	-0.6%	1.5%	-12.4%	0.0%	1.0	-19.4%
CCN1CCN(c2ccc(S(=O)(=O)N3CCCCC3)cc2NC(=O)COc2ccc(Cl)c(C)c2)CC1	23.1µM*	-26.8%	13µM*	16.4µM*	-12.2	0.1µM*
CN(c1ccccc1)S(=O)(=O)c1ccc(Cl)c(C(=O)NCc2ccco2)c1	-27.3%	/	?	?	19.3	/
CC1OC(O[C@H]2CC[C@]3(C)C4C=C[C@]56OC[C@@]7(CC[C@@H](C)[C@H](C)C75)[C@H](O)C[C@@]6(C)[C@]4(C)CC[C@H]3C2(C)C)C(OC2OC(CO)C(O)C(O)C2OC2OCC(O)C(O)C2O)C(O)C1O (stereo partly drawn)	2.5%	-20.9%	/	/	/	1.78µM*
O=C(c1ccc(C(F)(F)F)cc1)C1CCCN(Cc2cccn2-c2ncccn2)C1 (stereo not drawn)	2.7%	4.2%	25.9µM*	?	-72.9*	-9.6%
O=C(Nc1ccccc1N1CCOCC1)c1ccc2ccccc2n1	10.5%	-20.8%	16.4µM*	?	-1.6	11.6%
COc1ccc(-c2nnc3sc(-c4ccccc4OC)nn23)cc1	1.3%	0.6%	?	-19.6%	-27.0	-5.7%[10 µM]
Cn1c(=O)cnc2cnc(Nc3ccccc3)nc21	/	5.9%	?	?	/	?
Cc1ccc(C)c(N2CCN(C(=O)C(C)n3c(C)c4cnn(-c5ccccc5)c(=O)c4c3C)CC2)c1 (stereo not drawn)	/	/	16.4µM*	20.6µM*	/	/
O=C(NC1CCCCCC1)c1ccc(CS(=O)Cc2cccc(Cl)c2)o1 (stereo not drawn)	0.1%	4.2%	?	?	-28.9	0.6%
COC(=O)/C(=C/c1ccco1)NC(=O)c1ccccc1	-1.9%	-0.2%	-14.0%	2.5%	96.6	26.3%
Nc1c(Cl)cc(C2=NCCn3nc4ccccc4c32)cc1Cl	-2.9%	/	?	23.1µM*	-15.1	/
SMILES	ELG1 DNA repair	VP16 counter	TDP1 cell noCPT	TDP1 cell CPT	IL-1B inflam inh	RORgamma inh
COc1ccc(CCN(C)C(=O)c2oc3ccccc3c2C)cc1OC	0.0%	/	?	?	-6.7	/
O=C(CSc1ncccn1)N(Cc1cccnc1)C(CCc1ccccc1)c1nc2ccccc2[nH]1 (stereo not drawn)	/	/	?	-25.1%	-18.3	/
Cc1ccc2c(c1)c(CC(NC(=O)c1ccccc1Oc1ccccc1)C(=O)O)cn2C(=O)OCc1ccccc1 (stereo not drawn)	/	-0.7%	/	/	/	?
Cc1cc(SCc2ccc(Cl)cc2Cl)nc(=O)[nH]1	-16.3%	0.1%	10.3µM*	?	12.7	7.5%
COc1ccc(CNC(=O)c2ccc3nc(CCc4ccccc4)oc3c2)cc1OC	/	/	16.4µM*	18.4µM*	/	/
C=CCOc1c(Br)cc(CNc2ccc(NC(=O)C(C)C)c(OC)c2)cc1OCC	1.0%	?	16.4µM*	20.6µM*	-16.2	-4.0%
Cc1ccccc1OCCn1cc(C=O)c2ccccc21	-17.2%	?	-37.4%	?	-52.7*	?
COc1ccc(Nc2c3c(nc4ccccc24)CCC3)c(OC)c1	?	1.9%	16.4µM*	14.6µM*	?	0.6%
CCOC(=O)c1ccc(N2CCN(c3cccc(OC)c3)CC2)c(NC(=O)Nc2ccc(OCC)cc2)c1	/	/	-23.2%	?	/	/
CC(OC(=O)C1CCCC1)C(=O)Nc1ccc(S(N)(=O)=O)cc1 (stereo not drawn)	-0.3%	/	?	-28.5%	5.7	/
COC(=O)c1c(NC(=O)COc2cccc(C(F)(F)F)c2)sc2c1CCCC2	/	/	?	-18.3%	/	/
CCOC(=O)c1ccc(NC(=O)COc2cc3oc(=O)c(CC(C)O)c(C)c3cc2Cl)cc1 (stereo not drawn)	2.5%	-20.9%	25.9%	-24.7%	-19.5	-0.8%
COc1ccc(-c2oc3ccc(N4CCOCC4)cc3c2C#CC2(O)CCCCC2)cc1	/	/	16.4µM*	?	11.3	/
N#Cc1cccc(NC(=O)Cn2cnc(S(=O)(=O)N3CCOCC3)c2)c1	-6.9%	0.9%	?	?	9.8	-16.4%
Nc1cnnc(N/N=C\c2ccccc2)c1Cl	/	/	-16.0%	-4.2%	-9.2	/
CCOC(=O)c1nc(C)nc(Sc2n[nH]c(-c3ccc(C(C)(C)C)cc3)n2)c1C	?	-1.3%	18.4µM*	?	-17.5	-28.9%
CCS(=O)(=O)c1ncc(N(Cc2ccccc2)Cc2ccco2)c(C(=O)Nc2ccc(C)c(C)c2)n1	/	/	11.6µM*	20.6µM*	/	/
Cc1c(C(=O)Nc2cccc(Cl)c2)oc2ccc(S(=O)(=O)N3CCCCCC3)cc12	/	/	?	23.1µM*	/	/
CCC(=O)Nc1cc(-c2nnc(OC)c3ccccc23)ccc1N1CCOCC1	8.3%	-0.7%	?	-26.8%	-21.5	4.2%
C=CCSc1nnc(-c2sc(-c3ccccc3)nc2C)n1C	?	18.4%	-22.1%	?	-10.9	29.5%
O=C(Nc1ccc(CN2CCS(=O)(=O)CC2)cc1)c1ccc(Cl)cc1	10.3µM*	-4.6%	?	-4.8%	-21.0	33.1%
